Measured values: the supplement of paper PMC6522484
Where “and” joins values, the source holds several entries; their conditions need not be identical. Equal values may be shown once. ± gives the standard deviation of the averaged measurements.

Key:
DLD1 [1] = test: cell viability (CellTiter-Glo) relative to plate median (fraction of plate median); higher = more viable cells; conditions: 10 µM, treatment time 24 h
Method in brief: (§1)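 Values are the mean of two independent replicates of luminescence normalised to the plate median with webcellHTS2, using the additive method without log transformation. They come from colorectal cancer cell lines stably transduced with lentiviral TCF/Wnt firefly luciferase reporters (7TFP or TCF4/Wnt), seeded in 384-well plates. After 24 h the cells got kinase inhibitor library compounds at a final 10 µM for 24 h, and parallel plates were read for firefly luciferase or CellTiterGlo on a Tecan F500.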

HCT116 [2] = test: as above; conditions: 10 µM; treatment time 24 h; reporter: TCF4/Wnt
Method in brief: as §1

SW480 [3] = test: as above; conditions: 10 µM; treatment time 24 h; reporter: 7TFP
Method in brief: as §1

DLD1 [4] = test: TCF/Wnt firefly luciferase reporter signal relative to plate median (fraction of plate median); higher = higher Wnt reporter signal; conditions: 10 µM, treatment time 24 h
Method in brief: as §1

HCT116 [5] = test: as above; conditions: 10 µM; treatment time 24 h; reporter: TCF4/Wnt
Method in brief: as §1

SW480 [6] = test: as above; conditions: 10 µM; treatment time 24 h; reporter: 7TFP
Method in brief: as §1

DLD1 [7] = test: cell viability (CellTiter-Glo) relative to plate median (fraction of plate median); higher = more viable cells; conditions: 5 µM; treatment time 24 h; reporter: 7TFP
Method in brief: (§2)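 Colorectal cancer lines with stably integrated lentiviral TCF/Wnt firefly luciferase reporters received library compounds at a final 5 µM, 24 h after seeding into 384-well plates, for a 24 h exposure. Reported figures are plate-median-normalised firefly luciferase or CellTiterGlo luminescence per well. They average two independent replicates.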

HCT116 [8] = test: as above; conditions: 5 µM; treatment time 24 h; reporter: TCF4/Wnt
Method in brief: as §2

SW480 [9] = test: as above; conditions: 5 µM; treatment time 24 h; reporter: 7TFP
Method in brief: as §2

DLD1 [10] = test: TCF/Wnt firefly luciferase reporter signal relative to plate median (fraction of plate median); higher = higher Wnt reporter signal; conditions: 5 µM; treatment time 24 h; reporter: 7TFP
Method in brief: as §2

SW480 [11] = test: as above; conditions: 5 µM; treatment time 24 h; reporter: 7TFP
Method in brief: as §2

| Structure (SMILES) | cell viability (DLD1 [1]; reporter: 7TFP) | cell viability (DLD1 [1]; reporter: TCF4/Wnt) | cell viability (HCT116 [2]) | cell viability (SW480 [3]) | TCF/Wnt firefly luciferase reporter signal (DLD1 [4]; reporter: 7TFP) | TCF/Wnt firefly luciferase reporter signal (DLD1 [4]; reporter: TCF4/Wnt) | TCF/Wnt firefly luciferase reporter signal (HCT116 [5]) | TCF/Wnt firefly luciferase reporter signal (SW480 [6]) | cell viability (DLD1 [7]) | cell viability (HCT116 [8]) | cell viability (SW480 [9]) | TCF/Wnt firefly luciferase reporter signal (DLD1 [10]) | TCF/Wnt firefly luciferase reporter signal (SW480 [11]) |
| --- | --- | --- | --- | --- | --- | --- | --- | --- | --- | --- | --- | --- | --- |
| CCOc1ccn(-c2ccc(F)cc2)c(=O)c1C(=O)Nc1ccc(Oc2ccnc(N)c2Cl)c(F)c1 | 0.97 ± 0.071 | 0.971 ± 0.056 | 1.16 ± 0.014 | 0.991 | 0.983 ± 0.12 | 0.893 ± 0.12 | 1.19 ± 0.23 | 0.978 ± 0.031 | – | – | – | – | – |
| Cc1cnc(Nc2ccc(OCCN3CCCC3)cc2)nc1Nc1cccc(S(=O)(=O)NC(C)(C)C)c1 | 1.07 ± 0.064 | 1.14 ± 0.16 | 1.14 | 0.871 ± 0.04 | 1.2 ± 0.26 | 1.14 ± 0.18 | 1.31 ± 0.22 | 1.06 ± 0.078 | – | – | – | – | – |
| C[C@@H]1CCN(C(=O)CC#N)C[C@@H]1N(C)c1ncnc2[nH]ccc12 | 1.02 and 1.09 | 1.07 and 1.1 | 1.21 and 1.14 | 0.9 and 0.972 | 1.06 and 1.04 | 0.874 and 0.875 | 1.18 and 1.36 | 0.736 and 0.979 | – | – | – | – | – |
| COc1cc2c(N3CCN(C(=O)Nc4ccc(OC(C)C)cc4)CC3)ncnc2cc1OCCCN1CCCCC1 [Tandutinib (MLN518)] | 1.09 ± 0.05 | 1.1 ± 0.085 | 1.09 ± 0.028 | 1.11 | 0.956 ± 0.12 | 1.03 ± 0.028 | 1.08 ± 0.035 | 1.33 ± 0.05 | – | – | – | – | – |
| Cc1ccc(NC(=O)c2ccc(CN3CCN(C)CC3)cc2)cc1Nc1nc(-c2cccnc2)cs1 [Masitinib (AB1010)] | 0.896 ± 0.073 | 1 ± 0.037 | 0.969 ± 0.037 | 0.993 ± 0.053 | 0.821 ± 0.019 | 1.25 ± 0.078 | 0.632 ± 0.1 | 1.01 ± 0.071 | – | – | – | – | – |
| CC[C@H](CO)Nc1nc(NCc2ccccc2)c2ncn(C(C)C)c2n1 [Roscovitine (Seliciclib, CYC202)] | 0.852 ± 0.065 | 0.922 ± 0.0099 | 0.923 ± 0.12 | 0.833 ± 0.039 | 1.14 ± 0.35 | 1.46 ± 0.23 | 1.34 ± 0.43 | 1.02 ± 0.028 | – | – | – | – | – |
| OCCn1cc(-c2cnc3nnn(Cc4ccc5ncccc5c4)c3n2)cn1 | 1.16 ± 0.035 | 1.01 ± 0.071 | 1.09 ± 0.028 | 0.905 ± 0.029 | 1.1 ± 0.11 | 1.07 ± 0.13 | 1.25 ± 0.028 | 1.05 ± 0.042 | – | – | – | – | – |
| CN1CCN(C2CCN(C(=O)Nc3cc(Oc4ccc(NC(=O)C5(C(=O)Nc6ccc(F)cc6)CC5)c(F)c4)ccn3)CC2)CC1 [Golvatinib (E7050)] | 0.964 ± 0.18 | 0.904 ± 0.011 | 1.07 ± 0.064 | 1.16 ± 0.064 | 0.719 ± 0.03 | 0.728 ± 0.028 | 0.915 ± 0.12 | 1.06 ± 0.12 | – | – | – | – | – |
| Nc1cccc(-c2cc3c(Oc4cccc(O)c4)ncnc3[nH]2)c1 | 1.17 ± 0.085 | 1.06 ± 0.078 | 1.05 ± 0.028 | 0.92 ± 0.018 | 0.961 ± 0.098 | 1.01 ± 0.014 | 1.28 ± 0.085 | 0.966 ± 0.04 | – | – | – | – | – |
| Cc1ccc(C(=O)Nc2cccc(C(F)(F)F)c2)cc1Nc1nc(-c2cccnc2)nc2c1cnn2C | 1.07 ± 0.035 | 1.06 | 0.912 ± 0.2 | 1.05 ± 0.042 | 1.36 ± 0.085 | 0.925 ± 0.2 | 1.12 ± 0.099 | 0.952 ± 0.48 | – | – | – | – | – |
| CC(C)(C)c1cnc(CSc2cnc(NC(=O)C3CCNCC3)s2)o1 | 1.09 ± 0.12 | 1.06 ± 0.23 | 0.786 ± 0.17 | 1.3 ± 0.099 | 0.462 ± 0.047 | 1.06 ± 0.92 | 0.228 ± 0.0071 | 0.84 ± 0.025 | – | – | – | – | – |
| Clc1ccc(C2(c3ccc(-c4cn[nH]c4)cc3)CCNCC2)cc1 | 1.01 ± 0.025 | 1.08 ± 0.028 | 1.03 ± 0.13 | 1.15 ± 0.057 | 1.13 ± 0.13 | 0.883 ± 0.11 | 0.871 ± 0.024 | 1.33 ± 0.021 | – | – | – | – | – |
| CN1CCN(c2ccc3nc(-c4c(N)c5c(F)cccc5[nH]c4=O)[nH]c3c2)CC1 [Dovitinib Dilactic acid (TKI258 Dilactic acid)] | 0.857 ± 0.19 | 0.956 ± 0.041 | 0.967 ± 0.13 | 1.17 ± 0.035 | 1.1 ± 0.099 | 1.16 ± 0.16 | 0.784 ± 0.52 | 1.09 ± 0.69 | – | – | – | – | – |
| COCCOc1ccc2c(c1)ncn2-c1ccc2cccc(N3CCC(N)CC3)c2n1 | 0.954 ± 0.11 | 1.14 ± 0.12 | 0.556 ± 0.16 | 1.05 ± 0.082 | 1.54 ± 0.16 | 2.17 ± 0.41 | 0.422 ± 0.12 | 1.71 ± 0.26 | – | – | – | – | – |
| Cc1ccc(NC(=O)c2ccc(CN3CCN(C)CC3)cc2)cc1Nc1nccc(-c2cccnc2)n1 [Imatinib (Gleevec)] | 1.05 ± 0.099 | 1.035 ± 0.0071 | 0.993 ± 0.024 | 0.986 ± 0.011 | 1.65 ± 0.057 | 1.55 ± 0.11 | 1.42 ± 0.23 | 1.39 ± 0.22 | – | – | – | – | – |
| CCn1cc(-c2ccnc3[nH]c(-c4cccc(CN(C)C)c4)cc23)c(-c2ccc(NC(=O)N(C)C)cc2)n1 | 0.994 ± 0.11 | 0.9965 ± 0.0021 | 0.913 ± 0.05 | 1.07 ± 0.099 | 1.01 ± 0.11 | 1.05 ± 0.081 | 1.71 ± 0.028 | 1.02 ± 0.16 | – | – | – | – | – |
| CC(=O)O[C@@H]1CC(=O)[C@@]2(C)C(CC(=O)[C@]3(C)C2CC[C@@]2(C)[C@H](c4ccoc4)OC(=O)C4OC423)C1(C)C (stereo partly drawn) | – | – | – | – | – | – | – | – | 1.025 ± 0.0071 | 1.025 ± 0.0071 | 0.981 ± 0.0057 | 0.986 ± 0.12 | 1.05 ± 0.098 |
